DRD3 agonist – qHTS of D3 Dopamine Receptor Agonist: qHTS. max activation, %. D(3) dopamine receptor (Homo sapiens), P35462. D3R DiscoveRx beta-arrestin cells, luminescence, 90 min. 410,000 compounds, 0.58% hits; in the data active means max activation above about 30%
Target sequence (P35462 whole entry, looked up): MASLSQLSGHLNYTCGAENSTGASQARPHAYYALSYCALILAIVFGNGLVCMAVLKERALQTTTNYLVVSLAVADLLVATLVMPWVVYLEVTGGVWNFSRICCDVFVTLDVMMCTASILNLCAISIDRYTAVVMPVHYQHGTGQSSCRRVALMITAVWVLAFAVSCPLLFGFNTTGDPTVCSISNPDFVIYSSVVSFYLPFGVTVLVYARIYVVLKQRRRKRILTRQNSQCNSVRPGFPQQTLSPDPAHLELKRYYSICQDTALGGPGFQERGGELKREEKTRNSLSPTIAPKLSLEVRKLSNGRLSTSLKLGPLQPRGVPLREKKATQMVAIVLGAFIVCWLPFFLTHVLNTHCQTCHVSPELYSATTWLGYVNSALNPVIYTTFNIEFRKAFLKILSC
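Agonist mode: compounds and dopamine controls were applied to plated cells for 90 min at 37 degrees C after an overnight attachment at 1500 cells/well. Luminescent read-out followed 30 - 60 minutes at room temperature with DiscoveRx detection reagent.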
DRD3 antagonist – qHTS of D3 Dopamine Receptor Antagonist: qHTS; D(3) dopamine receptor (Homo sapiens), P35462; D3R cells, DiscoveRx beta-arrestin luminescence, antagonist mode; hits give low values; max response, negative = inhibition, %; 360,000 compounds, 2.5% hits; in the data active means max response below about -50%; inconclusive means no clear call, values can overlap the other calls
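Cells expressing the human receptor were seeded at 1500 cells/well, incubated overnight at 37 degrees C in 5% CO2, then exposed to library compounds with dopamine controls for 90 minutes at 37 degrees C before luminescent detection.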
D1 ag – Allosteric Agonists of the Human D1 Dopamine Receptor: qHTS | activation, % at 2 µM | D(1A) dopamine receptor (Homo sapiens), P21728 | 360,000 compounds, 1% hits | AID 504660, 2011 | HEK293 T-REx D1 cells, calcium flux, agonist mode; in the data active means activation above about 30%
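Tetracycline-induced HEK293 TREx D1 cells, force-coupled to calcium signalling, were dye-loaded with a no-wash calcium kit. Compound was pin-added after a 10 s baseline. Fluorescence was read kinetically at 1 cycle/s for 180 s, with calcium rises flagged as agonism.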
D1 potentiator – Potentiators of Human D1 Dopamine Receptor: qHTS; D(1A) dopamine receptor (Homo sapiens), P21728; HEK293 TREx D1 cells, calcium flux, dopamine EC20 potentiation; potentiation, % at 10 µM; 360,000 compounds, 0.036% hits; in the data active means potentiation above about 30%
D1 antagonist – Antagonist of Human D 1 Dopamine Receptor: qHTS; AID 504652, 2011; activity change, negative = inhibition, % at 10 µM; HEK293 TREx D1 cells, calcium flux, dopamine EC80; hits give low values; 360,000 compounds, 3.2% hits; D(1A) dopamine receptor (Homo sapiens), P21728; in the data active means activity change below about -30%
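Compound effects on dopamine-evoked calcium signalling were measured in tetracycline-induced HEK293 Trex D1 cells. Dopamine at EC80 followed a 180 s compound pre-read, and fluorescence was tracked kinetically for 180 s more.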
A number is an active result. Sampled rows, rich in hits. Any-hit rate of the full collection: about 6.1%.

Cc1nc(N2CCN(Cc3ccccc3)CC2)nc2c1CCC2 was read as DRD3 agonist inactive, DRD3 antagonist -67.2, D1 ag inactive, D1 potentiator inactive and D1 antagonist inactive.
`Cc1c(C(=O)N(Cc2ccc(N(C)C)cc2)Cc2ccco2)oc2cc(Br)ccc12` gave DRD3 agonist inactive, D1 ag inactive, D1 potentiator inactive and D1 antagonist inactive.
For COC(=O)c1sccc1S(=O)(=O)N(CC(=O)NCc1ccc(F)cc1)c1ccc(Cl)cc1 the results were DRD3 agonist inactive, D1 ag inactive, D1 potentiator inactive and D1 antagonist inactive.
C#CC[N+]1(CC#Cc2ccccc2)CCCC1 was read as DRD3 agonist inactive, DRD3 antagonist inactive, D1 ag inactive, D1 potentiator inactive and D1 antagonist -52.
COc1cc(OC)c(N(C)C(=O)C2CCCN(c3ncnc4c3nc3n4CCCCC3)C2)cc1Cl (configuration not stated) was read as DRD3 agonist inactive, D1 ag inactive, D1 potentiator inactive and D1 antagonist inactive.
Brc1ccc(-c2nnc3sc(CN4CCN(c5ccccc5)CC4)cn23)cc1 was read as DRD3 agonist inactive, DRD3 antagonist inactive, D1 ag inactive, D1 potentiator inactive and D1 antagonist inactive.
Screening COc1ccc(S(=O)(=O)N2CCCCC2c2cc(C(=O)N3CCOCC3)no2)cc1 (configuration not stated) returned DRD3 agonist inactive and DRD3 antagonist -96.
`CCOc1cc(N(CC)CC)ccc1/C=C(/C#N)c1nc2ccccc2[nH]1` gave DRD3 agonist inactive, DRD3 antagonist -54, D1 ag 57, D1 potentiator inactive and D1 antagonist inactive.
Cc1ccc(-c2nnc3ccccc3c2C(=O)Nc2ccc(C)c(F)c2)cc1 was read as DRD3 agonist inactive, D1 ag inactive, D1 potentiator inactive and D1 antagonist inactive.
For C=CCc1cc(Cl)ccc1OCCOCCNCCOC the results were DRD3 agonist inactive, DRD3 antagonist inactive, D1 ag inactive, D1 potentiator inactive and D1 antagonist inactive.
Screening O=C(CCC1CCCC1)N1CCN(S(=O)(=O)c2ccc(Br)cc2)CC1 returned DRD3 agonist inactive, DRD3 antagonist inactive, D1 ag inactive, D1 potentiator inactive and D1 antagonist -31.
CCCNc1ccc(S(=O)(=O)N(C(C)C)C(C)C)cn1 was read as DRD3 agonist inactive, DRD3 antagonist -75, D1 ag inactive, D1 potentiator inactive and D1 antagonist inactive.
Cc1sc2ncn(CC(=O)N3CCN(c4ccccc4F)CC3)c(=O)c2c1S(=O)(=O)N1CCC(C)CC1 was read as DRD3 agonist inactive, D1 ag inactive, D1 potentiator inactive and D1 antagonist inactive.
Screening COc1ccc(Cl)cc1NC(=O)Cn1cc(C(=O)c2ccncc2)c(=O)c2cc(C)ccc21 returned DRD3 agonist inactive, D1 ag inactive, D1 potentiator inactive and D1 antagonist inactive.
Screening CN1CCN(CC(=O)Nc2ccc(OCc3ccccc3)cc2)CC1 returned D1 ag inactive, D1 potentiator inactive and D1 antagonist inactive.
For CCOc1cccc(C(=O)Nc2ccc3[nH]ncc3c2)c1 the results were DRD3 agonist inactive, DRD3 antagonist inactive, D1 ag inactive, D1 potentiator inactive and D1 antagonist -32.
For COc1ccc(Nc2nc(-c3cccs3)cs2)c(OC)c1 the results were DRD3 agonist inactive, DRD3 antagonist -51, D1 ag inactive, D1 potentiator inactive and D1 antagonist inactive.
Cn1c(=O)oc2cc(S(=O)(=O)NCc3ccc(Cl)cc3)ccc21 was read as DRD3 agonist inactive, DRD3 antagonist inactive, D1 ag inactive, D1 potentiator inactive and D1 antagonist -37.
`O=[S+]([O-])(NC[C@H]1CCC[C@H](CN[S+](=O)([O-])c2c(F)cccc2F)C1)c1ccc2c(c1)OCCO2` gave D1 ag inactive, D1 potentiator inactive and D1 antagonist inactive.
Cc1oc(=O)c(NC(=O)c2ccccc2)cc1C(N)=O was read as DRD3 agonist inactive, DRD3 antagonist inactive, D1 ag inactive, D1 potentiator inactive and D1 antagonist inactive.
Cc1ccc(CN(C(=O)COc2ccccc2[N+](=O)[O-])c2ccccn2)o1 was read as DRD3 agonist 38, D1 ag inactive, D1 potentiator inactive and D1 antagonist inactive.
`CC(C)(C)c1ccc(NC(=O)CSc2nnc3scc(-c4ccccc4)n23)cc1` gave DRD3 agonist inactive, D1 ag inactive, D1 potentiator inactive and D1 antagonist inactive.
Screening COc1ccc(-c2ccc3c(N)c(C(=O)c4ccc(OC)c(OC)c4)sc3n2)cc1 returned DRD3 agonist inactive, DRD3 antagonist inactive, D1 ag 77.9, D1 potentiator inactive and D1 antagonist inactive.
`CCOC(=O)N1CCc2c(sc3c2c(=O)n(Cc2ccccc2)c(=O)n3CC(=O)Nc2ccc(F)cc2)C1` gave DRD3 agonist inactive, D1 ag inactive, D1 potentiator inactive and D1 antagonist inactive.
For COc1ccc(OC)c(C(O)c2coc3ccc(O)c(CN4CCOCC4)c23)c1 (configuration not stated) the results were DRD3 agonist inactive, DRD3 antagonist inactive, D1 ag inactive, D1 potentiator inactive and D1 antagonist -30.
C/C(CC(=O)Nc1cccnc1)=N\NC(=O)c1ccc([N+](=O)[O-])c(Cl)c1 was read as DRD3 agonist inactive, DRD3 antagonist inactive, D1 ag inactive, D1 potentiator inactive and D1 antagonist inactive.
Screening N#CC(C#N)=c1ccc2c(c1)NC1(CCCCC1)N=2 returned DRD3 agonist inactive, DRD3 antagonist -78, D1 ag inactive, D1 potentiator inactive and D1 antagonist inactive.
`Cc1cccc(C(=O)NCC(c2ccc3c(c2)OCO3)N2CCOCC2)c1` (configuration not stated) gave DRD3 agonist inactive, D1 ag inactive, D1 potentiator inactive and D1 antagonist inactive.
O=C(Oc1cccc2cccnc12)c1cccc(N2C(=O)C3C4CCC(C4)C3C2=O)c1 (configuration not stated) was read as DRD3 agonist inactive, DRD3 antagonist -88, D1 ag inactive, D1 potentiator inactive and D1 antagonist inactive.
For Cc1ccc(NC(=O)c2ccc(-n3cccn3)c([N+](=O)[O-])c2)cc1 the results were DRD3 agonist inactive, DRD3 antagonist -53, D1 ag inactive, D1 potentiator inactive and D1 antagonist inactive.

Source: PubChem
